PubChem BioAssay
Calls of active or inactive are those of the source.

experiment: CREB reporter modulators without forskolin, primary screen, cell-based, PC12, CRE-LacZ reporter, unstimulated (AID 1145); conditions: no forskolin, luminescence, 4.5 h, higher = more signal, called active from +8 up or from −8 down

z-score, inactive:
C=CC[C@]1(C(=O)NCC(O)CO)N=C(c2ccc(OCCCO)cc2)O[C@H]1c1ccccc1CN=[N+]=[N-] (stereo not given in full) 0.652, C[C@]1(C(=O)NC2CC2)c2ccccc2C(=O)N(Cc2cc(F)cc(C(F)(F)F)c2)[C@H]1c1ccc(CO)cc1 0.764, CC(C)N1CC=CC23O[C@@H]4/C=C\CCCOC(=O)C4[C@H]2C(=O)N(C(C)CO)[C@@H]3C1=O (stereo not given in full) -1.58, CCOC(=O)C[C@H]1[C@H](OC(=O)c2ccccc2-c2ccccc2)[C@@H](NC(=O)CC(C)C)c2cc(OCCCO)ccc2N1C(=O)c1ccccc1 1.94, CN(C)CCCCNC(=O)[C@H]1C[C@H]2C(=O)N[C@@H](CCCCN(C)C)C(=O)N2[C@H]1c1ccc(O)cc1 -1.61, CC(CO)N1C(=O)[C@@H]2[C@H]3C(=O)OCC=C[C@H]3OC23C=CCN(c2ccc4ccccc4c2)C(=O)[C@@H]13 (stereo not given in full) 0.862, CC(C)N1C(=O)[C@@]2(Cc3ccccc31)c1ccccc1C(=O)N(Cc1ccccc1)[C@H]2c1ccc(CO)cc1 -0.114, CCOC(=O)C1=CC[C@@H](c2ccccc2)N(S(=O)(=O)c2ccc(C)cc2)[C@@H]1C#N -0.266, COc1ccc([Si](C)(C)[C@@H]2[C@@H](CC(=O)N(CCO)Cc3ccccc3)O[C@]3(C(=O)N(Cc4cccc(I)c4)c4ccccc43)[C@H]2C)cc1 1.42, CO[C@H]1O[C@H](CO)[C@@H](OC(=O)CCc2ccccc2)[C@@H]2OC(=O)[C@@H](Cc3ccc4ccccc4c3)C/C=C/C[C@H](Cc3ccc4ccccc4c3)C(=O)O[C@@H]12 -0.151
